The supplement of paper PMC12636033
± gives the standard deviation of the averaged measurements. Over roughly 33,000 sequences, “E-score (rank enrichment, -0.5 to 0.5)” has its median near -0.0068; the highest 2% begin near 0.24. Many of the other results were omitted from the sample, so the highest values are more common in it than they were.

System: muMax20 (Max(13-93) K31hArg/K57hArg, M65Nle)
Assay: PBM 8-mer E-score (E-score (rank enrichment, -0.5 to 0.5)); higher = stronger preferential binding
Description: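 Protein binding microarray (universal PBM chip covering all 10-mers in fixed probe flanks) with chemically synthesized human Max(13-93) bHLH-LZ analogs (not full-length Max) bearing noncanonical residues (hArg, Tha, Aib, Nle at 65) and aromatic Cys staples. Read-out per 8-mer (and its reverse complement): E-score (rank-based enrichment, -0.5 to 0.5) and Z-score of median probe intensity.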

Point of comparison: AAGACACT, “PBM 8-mer E-score” value 0.186 ± 0.0044. Against it:
- GAAGCTTA — lower, 0.129 ± 0.018
- ATGGACTA — lower, 0.128 ± 0.015
- GCGGATAA — lower, -0.0466 ± 0.033
- CTGACTAC — lower, -0.0404 ± 0.19
- CTATAAGC — lower, -0.00153 ± 0.018
- ACTGCATG — lower, -0.0337 ± 0.13
- AATGCAAG — lower, 0.0709 ± 0.08
- CATGCAAC — higher, 0.327 ± 0.012
- CATGCAAG — lower, 0.118 ± 0.015
- AATGCAAC — within error, 0.197 ± 0.047
- AATGCATG — within error, 0.237 ± 0.073
- GACTCCGA — lower, -0.155 ± 0.046
- TCTCGACA — lower, -0.0258 ± 0.011
- TCGGGTAA — lower, 0.00741 ± 0.027
- ACAGGCAT — lower, -0.0411 ± 0.063
- CCTCTCTC — lower, -0.045 ± 0.086
- CTATCACA — within error, 0.169 ± 0.029
- ATATCATA — within error, 0.253 ± 0.14
- CCATCATA — lower, 0.0385 ± 0.12
- ACATCACT — within error, 0.245 ± 0.095
- CTATCATA — within error, 0.208 ± 0.054
- GCATCAGA — lower, 0.0605 ± 0.012
- ATATCACA — within error, 0.117 ± 0.14
- ATATCACG — higher, 0.294 ± 0.068
- ACATCACC — lower, -0.0768 ± 0.063
- ATATCATG — within error, 0.175 ± 0.056
- ACATCACA — higher, 0.221 ± 0.009
- GCATCATA — higher, 0.274 ± 0.019
- AGACTGGG — lower, -0.147 ± 0.064
- ACGGAATA — lower, -0.0839 ± 0.0017
- AGCTTGGG — lower, -0.0797 ± 0.022
- CAATGATG — lower, -0.00417 ± 0.0019
- ACGCTCGC — within error, 0.0344 ± 0.16
- CTGAGCTA — lower, -0.17 ± 0.098
- CATTTTAC — within error, 0.188 ± 0.026
- GCGTCAAA — lower, -0.0402 ± 0.15
- AGACGGGA — lower, -0.0877 ± 0.053
- TGAATCCA — lower, 0.0507 ± 0.048
- GGGTTCCA — lower, -0.11 ± 0.023
- AGCGATTG — lower, -0.152 ± 0.033
- ACCAATCT — lower, -0.0171 ± 0.067
- ACATCATA — higher, 0.249 ± 0.038
- CTGTCACA — lower, 0.00831 ± 0.13
- ACATCATC — within error, 0.166 ± 0.041
- ACATCATG — lower, 0.07 ± 0.031
- ATGTCACA — lower, 0.131 ± 0.002
- ATGTCACG — higher, 0.297 ± 0.063
- AGGGTTTC — lower, -0.0163 ± 0.01
- ATATAACC — within error, 0.171 ± 0.041
- ATATAACG — higher, 0.269 ± 0.044
- ATATAACA — higher, 0.262 ± 0.032
- AAATAACG — higher, 0.309 ± 0.086
- AAATAACA — within error, 0.204 ± 0.018
- GTATAACA — higher, 0.228 ± 0.019
- CTATAACC — lower, 0.0519 ± 0.0013
- CTATAACA — within error, 0.157 ± 0.085
- CAATAACG — lower, 0.0808 ± 0.07
- GATAATTA — lower, 0.127 ± 0.021
- AATAATTA — within error, 0.26 ± 0.072
- CATAATTC — lower, -0.00772 ± 0.086
- AATAATTC — within error, 0.179 ± 0.12
- CCTAATTA — within error, 0.0515 ± 0.15
- CATAATTA — higher, 0.237 ± 0.031
- GCGGAGCA — lower, -0.239 ± 0.06
- GAAACACA — lower, 0.0586 ± 0.066
- ACAAGCTG — lower, -0.103 ± 0.091
- AGACAATA — higher, 0.2983 ± 0.00038
- GAACAATA — lower, 0.0766 ± 0.03
- CAACAATC — lower, 0.0661 ± 0.052
- CAACAATG — within error, 0.137 ± 0.096
- TAACAATA — higher, 0.257 ± 0.033
- AGACAATC — lower, 0.0672 ± 0.021
- CAACAATA — higher, 0.324 ± 0.022
- AAACAATA — higher, 0.234 ± 0.038
- AGACAATG — lower, 0.0426 ± 0.00081
- ACACCCGG — lower, -0.144 ± 0.016
- GGGCTTGA — lower, -0.165 ± 0.025
- ACACAGGA — lower, 0.0105 ± 0.0057
- ACGGTCCT — lower, -0.272 ± 0.044
- CTAAGTGC — lower, -0.0257 ± 0.067
- TAAGAGAA — lower, -0.0222 ± 0.03
- ACAAAAAC — within error, 0.178 ± 0.055
- ACCAAAAT — within error, 0.168 ± 0.03
- AAAAAAAT — within error, 0.168 ± 0.066
- ACAAAAAA — higher, 0.249 ± 0.033
- ACAAAAAG — within error, 0.125 ± 0.074
- GCAAATCA — lower, -0.0323 ± 0.096
- CCAAATCA — lower, -0.0102 ± 0.046
- ACAAAAAT — higher, 0.241 ± 0.05
- ACAAATCA — within error, 0.237 ± 0.12
- GTCATAAA — within error, 0.193 ± 0.01
- CCAAAACA — within error, 0.231 ± 0.1
- ACCACCGG — lower, -0.2177 ± 0.00071
- ATCTCTCC — lower, -0.0165 ± 0.16
- AACGCCCA — lower, -0.077 ± 0.015
- AACGCCAC — lower, -0.111 ± 0.023
- CTATGCCC — lower, -0.0261 ± 0.02
- AACGAATC — lower, 0.023 ± 0.089
- TGGTTACA — lower, 0.0957 ± 0.036
- ATTATAAA — higher, 0.296 ± 0.053
- ATTATAAG — within error, 0.115 ± 0.13
- GTTATAAC — within error, 0.187 ± 0.11
- CTTATAAA — within error, 0.191 ± 0.0045
- ATTATAAT — within error, 0.201 ± 0.042
- GTTATAAA — higher, 0.239 ± 0.037
- AGCCCAAG — lower, -0.08 ± 0.11
- CGAGAAGA — lower, 0.0468 ± 0.0088
- AGCCGTTG — lower, -0.0362 ± 0.068
- ACATATAG — within error, 0.0848 ± 0.12
- ACATATAT — higher, 0.323 ± 0.054
- ACCTATAT — higher, 0.265 ± 0.0044
- ACCTATAC — lower, 0.0268 ± 0.14
- AAATATAC — within error, 0.209 ± 0.032
- ACATATAA — higher, 0.336 ± 0.069
- ACCTATAA — lower, 0.0216 ± 0.083
- ACATATAC — within error, 0.159 ± 0.052
- CCATATAA — within error, 0.225 ± 0.044
- AAATATAA — within error, 0.218 ± 0.046
- TCATATAA — within error, 0.227 ± 0.06
- AAATATAT — higher, 0.2435 ± 0.0013
- GCGTTTGA — lower, -0.0646 ± 0.018
- AAGCGAGG — lower, -0.129 ± 0.12
- GGCCACTA — lower, 0.0658 ± 0.077
- GTTGCGCA — lower, -0.0795 ± 0.002
- CACAGGTG — lower, -0.0404 ± 0.033
- ACCTATCA — lower, 0.0576 ± 0.061
- CTATCGTC — lower, -0.0258 ± 0.024
- CCGCGACA — lower, -0.0992 ± 0.1
- TGGCAAAA — lower, -0.0471 ± 0.026
- CCACGGGG — lower, -0.281 ± 0.017
- TAATCACA — higher, 0.264 ± 0.042
- CAATCACC — lower, 0.139 ± 0.013
- GAATCACA — lower, -0.0241 ± 0.022
- CAATCACA — within error, 0.122 ± 0.095
- AAATCACA — within error, 0.203 ± 0.026
- CAATCACG — higher, 0.288 ± 0.039
- CCCGCAGC — lower, -0.278 ± 0.086
- TAACGGGA — lower, -0.0715 ± 0.059
- ACCGCTAC — lower, -0.215 ± 0.034
- AACTCCAG — lower, -0.117 ± 0.049
- TAATGTAA — higher, 0.252 ± 0.024
- CAATGTGA — lower, 0.148 ± 0.0073
- GAATGTGA — lower, 0.0628 ± 0.06
- AAATGTAA — within error, 0.157 ± 0.049
- AATTGTAA — within error, 0.196 ± 0.011
- GATTGTAA — lower, 0.0589 ± 0.011
- TAATGTGA — higher, 0.262 ± 0.065
- TATTGTAA — higher, 0.242 ± 0.023
- GAATGTAA — lower, 0.0967 ± 0.041
- AGTGGCCC — lower, -0.0606 ± 0.016
- TCCCGACA — lower, -0.0715 ± 0.11
- GTTACCTA — lower, 0.0231 ± 0.039
- ACCGGCTG — lower, -0.257 ± 0.018
- TCAAGAAA — lower, 0.103 ± 0.021
- TCACTCCA — lower, -0.0737 ± 0.21
- GATCCGAA — lower, -0.13 ± 0.057
- GAGATGGC — lower, 0.0296 ± 0.023
- CAGTCCGG — lower, -0.297 ± 0.023
- ATCCAGCC — lower, -0.09 ± 0.07
- GCTTGCAC — lower, -0.252 ± 0.0059
- AGCCGGTC — lower, -0.295 ± 0.086
- ACTGTTCC — lower, -0.187 ± 0.12
- GCGTGGAC — lower, 0.0607 ± 0.05
- CCGTGGAG — lower, -0.131 ± 0.092
- ACGTGGAC — within error, 0.27 ± 0.08
- AAGTGGAT — lower, 0.00777 ± 0.081
- ACGTGGAG — within error, 0.245 ± 0.14
- CCGTGGAC — lower, -0.13 ± 0.12
- ACGTGGAT — higher, 0.342 ± 0.012
- ACGTGGAA — within error, 0.195 ± 0.017
- ACGTGGGG — within error, 0.16 ± 0.039
